The list is not random: actives were taken first. Their share in the collection is about 2.6%.
GALK inh: qHTS Assay for Inhibitors of Human Galactokinase (GALK): NCGC Sytravon Library Screen; P51570; recombinant GALK, Kinase-Glo ATP luminescence, 1 h; Potency, µM (top dose mostly 57.5 µM), inactives show at the highest dose activity, negative = inhibition, hits mostly inhibitors; 44,000 tested, under 10 active;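 also: plate controls were full GALK reaction for no effect and reaction lacking GALK for full effect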
Target sequence (P51570 whole entry, looked up): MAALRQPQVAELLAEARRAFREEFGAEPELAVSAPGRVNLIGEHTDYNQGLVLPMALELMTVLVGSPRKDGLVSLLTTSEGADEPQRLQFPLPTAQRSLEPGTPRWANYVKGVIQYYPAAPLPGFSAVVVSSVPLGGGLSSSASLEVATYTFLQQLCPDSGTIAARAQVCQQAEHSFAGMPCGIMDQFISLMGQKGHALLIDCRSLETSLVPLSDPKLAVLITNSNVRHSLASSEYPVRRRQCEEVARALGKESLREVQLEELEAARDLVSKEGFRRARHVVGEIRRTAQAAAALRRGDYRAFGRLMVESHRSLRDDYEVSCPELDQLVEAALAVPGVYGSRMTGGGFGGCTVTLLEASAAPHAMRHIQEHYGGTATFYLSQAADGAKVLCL
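Luminescent ATP-depletion readout (Kinase-Glo Plus, 10 min) after 1 h RT reaction of 5 nM GALK, 35 uM ATP, 100 uM galactose, pH 8.0 HEPES buffer. Decreased kinase activity scored as inhibition.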
TSG101-PTAP inh: qHTS Validation Assay for Inhibitors of HIV-1 Budding by Blocking the Interaction of PTAP/TSG101: Sytravon Library Screen; 44,000 tested, under 10 active; AID 1347069, 2019; Fluorescence polarization, FITC-PTAP peptide/Tsg101, 20 min; Tumor susceptibility gene 101 protein (Homo sapiens), Q99816; Potency, µM (series often up to 115 µM), most hits filed as inhibitors; also: potency is read from the fitted curve at half-maximal effect; 0% is about no effect
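Compounds pinned into 10 uM Tsg101 binding domain, then 50 nM FITC-PTAP peptide added in pH 7.5 HEPES buffer; FP read after 20 min, room temperature. Total S+P intensity flags fluorescent compounds; active cut-off <25 µM, efficacy <60%.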
GALC G270D act: A Novel Cell-Based Assay to Identify Small Molecules for B -Galactocerebrosidase; 145M-Twi-hGALC-G270D cells (Twitcher mouse brain line with human GALC G270D), HMU-beta-Gal fluorescence, 48 h; Potency, µM (titrated, usually from 57.5 µM), hits mostly activators; P54803; 45,000 tested, 0.1% active; also: potency is read from the fitted curve at half-maximal effect; 0% is about no effect; nearly all actives have a fitted effect of over 65% in size
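Fluorescence readout: HMU-β-gal cleavage by mutant GALC (0.1 mM final, citrate/phosphate pH 5.2 with 1 mg/mL taurocholate), stopped with carbonate/bicarbonate plus Triton X-100. Cells: murine Twitcher 145M-Twi expressing human G270D GALC; qHTS for activators.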
DRV1 agonist: qHTS for Agonists of Human Resolvin D1 Receptor DRV1; Probable G-protein coupled receptor 32 (Homo sapiens), O75388; CHO-K1 GPR32 beta-arrestin PathHunter luminescence, 90 min; zero percent set by DMSO-only wells; activation, % at 76.9 µM; 48,000 tested, 2.5% active;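 active = activation of at least 60% and not above a set upper limit, about 1 call in 100 departs from these limits; inconclusive = activation of 40% to 60%, or above that upper limit; inactive = activation under 40%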; also: 0% is about no effect
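GPR32 activation in stably transfected CHO-K1 cells, detected as beta-arrestin recruitment by enzyme-fragment complementation. Compound exposure: 90 min, 37 °C.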
B2AR arrestin ag: qHTS assay of beta-arrestin-biased ligands of beta2-adrenergic receptor: NCGC Sytravon Library Screen. HTLA Tango cells, beta-arrestin recruitment, luciferase luminescence, 18 h. AID 1347077, 2019. Potency, µM (highest dose often 46.1 µM), usual class: activators. Beta-2 adrenergic receptor (Homo sapiens), P07550. 44,000 tested, under 10 active;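 also: potency is read from the fitted curve at half-maximal effect; 0% = DMSO and full agonism = EC100 isoproterenol or metaproterenol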
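Tango cell line, 1% FBS DMEM; cpd titration up to 46 microM; 18 hr, 37 degrees C, 5% CO2. Luciferin/ATP substrate mix added, 15 min RT, luminescence. %Activity, CRC fitting, curve-class categorization.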
The depositor's hits bear a star; ! = a repeat was not active. Unless noted, calls follow the shape of the dose curve; as a rule, active = well fitted curve in the direction sought with a large enough effect; inconclusive = small, poorly fitted or top-dose-only effect, or another doubt; inactive = no such curve, though single readings can be large; an effect the other way counts as inactive or inconclusive.

Screening CC(=O)N(CC(=O)N(C)C)c1ccccc1 returned GALC G270D act inactive and DRV1 agonist -6.
For CC(=O)c1ccc(N2CCN(C(=O)CS(=O)(=O)c3cccc4nsnc34)CC2)cc1 the results were GALK inh 2%, TSG101-PTAP inh inactive, GALC G270D act inactive, DRV1 agonist 88* and B2AR arrestin ag inactive.
For CC1=C(C(=O)Nc2ccc(Cl)cc2)C(c2ccc(C(F)(F)F)cc2)n2nnnc2N1 (stereo unspecified) the results were GALK inh 9%, TSG101-PTAP inh inactive, GALC G270D act inactive, DRV1 agonist 65* and B2AR arrestin ag inactive.
COc1ccc(C(=O)NCCc2sc(-c3ccc(F)cc3)nc2C)cc1OC was read as GALK inh 1%, TSG101-PTAP inh inactive, GALC G270D act inactive, DRV1 agonist 5 and B2AR arrestin ag inactive.
CCOC(=O)c1ccc(NC(=O)CN2C(=O)C(C)(C)c3ccccc32)cc1 was read as GALK inh 1%, TSG101-PTAP inh inactive, GALC G270D act inactive, DRV1 agonist 109* and B2AR arrestin ag inactive.
Screening Nc1nc2ccccc2n1Cc1ccc(F)cc1 returned GALC G270D act inactive and DRV1 agonist 48.
CCOC(=O)CSc1nc2ccc(NC(=O)c3ccc(F)cc3)cc2s1 was read as GALK inh 1%, TSG101-PTAP inh inactive, GALC G270D act inactive, DRV1 agonist 40 and B2AR arrestin ag inactive.
Cc1cc(O)c2c(O)c3c(O)cccc3cc2c1 was read as GALC G270D act inactive and DRV1 agonist 108*.
COc1ccc(C(=O)Nc2cccc(OCc3cc(=O)n4c5c(sc4n3)CCCC5)c2)cc1OC was read as GALK inh 7%, TSG101-PTAP inh inactive, GALC G270D act inactive, DRV1 agonist 63* and B2AR arrestin ag inactive.
Cc1ccc(C(=O)Nc2nnc(SCc3cc(=O)c4c(C)ccc(C)c4[nH]3)s2)cc1 was read as GALK inh 0%, TSG101-PTAP inh inactive, GALC G270D act inactive, DRV1 agonist 71* and B2AR arrestin ag inactive.
Screening COc1ccc(NC(=O)NC(C)c2c(-n3cccc3)sc3c2CCN(C)C3)c(OC)c1 (stereo unspecified) returned GALK inh 2%, TSG101-PTAP inh inactive, GALC G270D act inactive, DRV1 agonist -20 and B2AR arrestin ag inactive.
Screening Clc1ccc(-c2noc3ncnc(NC4CCCCC4)c23)cc1 returned GALK inh -2%, TSG101-PTAP inh inactive, GALC G270D act inactive, DRV1 agonist 29 and B2AR arrestin ag inactive.
For CCOCCCNC(=O)NC(C)c1c(-n2cccc2)sc2c1CCN(CC)C2 (stereo unspecified) the results were GALK inh 0%, TSG101-PTAP inh inactive, GALC G270D act inactive, DRV1 agonist -8 and B2AR arrestin ag inactive.
Cc1cccc(CNC(=O)CN2C(=O)CCn3nc(-c4cn(C)c5ccccc45)cc32)c1 was read as GALK inh 1%, TSG101-PTAP inh inactive, GALC G270D act inactive, DRV1 agonist 107* and B2AR arrestin ag inactive.
For CCOC(=O)C1=C(C)NC(C)=C(C(=O)OC)C1c1cccc(Cl)c1Cl (stereo unspecified) the results were GALC G270D act inactive and DRV1 agonist 110*!.
For COc1ccc(CC(=O)NCCc2csc(-c3cccc(F)c3)n2)cc1OC the results were GALK inh 2%, TSG101-PTAP inh inactive, GALC G270D act inactive, DRV1 agonist 28 and B2AR arrestin ag inactive.
